From PubChem BioAssay (NCATS)
Results filed as inconclusive are left out. Calls of active or inactive are those of the source. Calls follow the shape of the dose curve; as a rule, active = well fitted curve in the direction sought with a large enough effect; inconclusive = small, poorly fitted or top-dose-only effect, or another doubt; inactive = no such curve, though single readings can be large; an effect the other way counts as inactive or inconclusive.

How the values were obtained:
[1] = qHTS assay for measurement of the activity of small molecule inhibitors on Zika virus induced Caspase-3 activity in human iPSC derived neural progenitor cells (hNPCs) (AID 1224857); also: nearly all actives have a fitted effect of over 65% in size
In short: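 After overnight (16–20 h) culture at 350 cells/well, hNPCs get compound, then ZIKV 2 FFU/cell one hour later. Six hours on, Caspase-Glo 3/7 is added and luminescence measured.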

[2] = qHTS assay for measurement of the activity of small molecule inhibitors on Zika virus induced Caspase-3 activity in human astrocytoma cells (AID 1224859)
In short: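 Inhibition of Zika-induced caspase-3/7 activity: SNB-19 cells, 1 h compound pretreatment, ZIKV 2 FFU/cell for 6 h at 37 C, Caspase-Glo luminescence read-out.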

[3] = qHTS assay to identify small molecule inhibitors of chordoma cells - UCH-1 (AID 1259355); also: nearly all actives have a fitted effect of over 55% in size
In short: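 A 48hr growth-inhibition format: each drug tested at 15 concentrations together with added auranofin, camptothecin, doxorubicin, rubitecan and topotecan, with cell viability quantified as CellTiter-Glo luminescence.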

[4] = qHTS assay to identify small molecule inhibitors of chordoma cells - UCH-2 (AID 1259356); also: series mostly up to about 46 µM
[5] = P-glycoprotein substrates identified in KB-8-5-11 adenocarcinoma cell line, qHTS therapeutic library screen (AID 1346987); conditions: outcome: dose series up to 44.5 µM; also: series mostly up to about 44 µM; nearly all actives have a fitted effect of over 65% in size
In short: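 Human cervical adenocarcinoma KB-8-5-11 cells, selected in colchicine to over-express P-gp and assayed without it, were exposed for 72 h to titrated compounds. An ATP-based luminescent viability signal gave AC50.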

[6] = NS1 protein of Zika virus - qHTS assay to identify small molecule inhibitors in human HEK 293 cells (AID 1347053); also: series mostly up to about 46 µM; nearly all actives have a fitted effect of over 55% in size
In short: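 TR-FRET signal from two anti-ZIKV NS1 antibodies quantified NS1 in HEK 293 cells 24 h after MR766 infection at MOI = 0.5; compounds were added 1 h before virus. Uninfected cells and infected cells defined the NS1 normalization range.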

[7] = qHTS of pediatric cancer cell lines to identify multiple opportunities for drug repurposing: Primary screen for TC32 cells (AID 1347089); also: nearly all actives have a fitted effect of over 60% in size
In short: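 qHTS, TC32, 48 h drug treatment, CellTiter-Glo luminescence as a proxy for metabolically active cells; primary top concentration 46 µM (MIPE 11-pt, NPC 8-pt); confirmatory 11-pt.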

[8] = qHTS of pediatric cancer cell lines to identify multiple opportunities for drug repurposing: Primary screen for DAOY cells (AID 1347090); also: series mostly up to about 46 µM; nearly all actives have a fitted effect of over 55% in size
In short: (§1)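 Eight- or eleven-point concentration series, 48 h treatment at 37 degrees C in growth media; readout CellTiter-Glo luminescence. Potency and efficacy were taken from the concentration-response curves.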

[9] = qHTS of pediatric cancer cell lines to identify multiple opportunities for drug repurposing: Primary screen for SJ-GBM2 cells (AID 1347091)
In short: as §1

[10] = qHTS of pediatric cancer cell lines to identify multiple opportunities for drug repurposing: Primary screen for SK-N-MC cells (AID 1347093); also: series mostly up to about 46 µM
In short: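 Metabolically active cells were quantified by ATP-dependent luminescence (CellTiter-Glo, 15 min at room temperature) following 48 h treatment. Cells had been plated at 500-1,000 per well and settled for 5 h beforehand.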

[11] = qHTS of pediatric cancer cell lines to identify multiple opportunities for drug repurposing: Primary screen for BT-37 cells (AID 1347094); also: series mostly up to about 57 µM
In short: (§2)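 Readout: CellTiter-Glo luminescence, 48 h treatment. Controls DMSO (neutral) and bortezomib 2.3 µM final (positive). Potency and efficacy taken from primary-screen concentration-response curves.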

[12] = qHTS of pediatric cancer cell lines to identify multiple opportunities for drug repurposing: Primary screen for NB-EBc1 cells (AID 1347095)
In short: as §2

[13] = qHTS of pediatric cancer cell lines to identify multiple opportunities for drug repurposing: Primary screen for U-2 OS cells (AID 1347096); also: nearly all actives have a fitted effect of over 50% in size
In short: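 Cells (500-1,000/well) in growth media were settled 5 h at 37 degrees C, then given compounds for 48 h. Viability was read as CellTiter-Glo luminescence. Primary runs used MIPE at 11 points (0.78 nM-46 µM) and NPC at 8 points (0.59 nM-46 µM); follow-ups used 11 points.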

[14] = qHTS of pediatric cancer cell lines to identify multiple opportunities for drug repurposing: Primary screen for Saos-2 cells (AID 1347097); also: nearly all actives have a fitted effect of over 40% in size
In short: as §2

[15] = qHTS of pediatric cancer cell lines to identify multiple opportunities for drug repurposing: Primary screen for SK-N-SH cells (AID 1347098); also: nearly all actives have a fitted effect of over 65% in size
In short: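 Cells (500-1,000/well) rested 5 h, then received compounds for 48 h; metabolically active cells were measured by CellTiter-Glo luminescence. Final concentrations spanned up to 46 µM (MIPE, 11-point) or 0.59 nM-46 µM (NPC, 8-point) in primary screens, 11-point in follow-ups.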

[16] = qHTS of pediatric cancer cell lines to identify multiple opportunities for drug repurposing: Primary screen for A673 cells (AID 1347092); also: nearly all actives have a fitted effect of over 45% in size
In short: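 Luminescence from CellTiter-Glo, taken after 15 min at room temperature, served as the proxy for metabolically active cells following 48 h treatment. Both potency and efficacy were taken from curves fitted to the titration data.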

Measured: Potency

Cc1ccsc1C(=CCCN1CCC[C@@H](C(=O)O)C1)c1sccc1C
not listed: [15] | [16]
inactive: all other assays above

C[C@@H]1CCC[C@H](C)N1
not listed: [16]
inactive: all other assays above

Nc1c2c(nc3c1CCC3)CCCC2
not listed: [12] | [14]
inactive: all other assays above

Cc1c(Cn2ccnc2)c2ccccc2n1CCC(=O)O
inactive: all assays above

Cc1c(N(C)C)c(=O)n(-c2ccccc2)n1C
not listed: [16]
inactive: all other assays above

CNCc1ccccc1
not listed: [10]
inactive: all other assays above

Nc1ccncc1N
not listed: [14]
inactive: all other assays above

CCN(CC)S(=O)(=O)c1ccc(C(=O)O)cc1
inactive: all assays above
